Compounds without any hit were thinned out: in the full panel of roughly 83,000, 20% have a hit.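 How to read the values: 0–100, growth inhibition (40 = 60% inhibited); 0, no net growth; -100 to 0, cell death (-40 = 40% of starting cells died; -100 = all dead).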 Active and inactive are the calls of the source. Rule for the calls: active = growth percent below 10; inactive = the rest.

This assay has as its system COLO 205 colon. As to the kind of experiment: NCI-60 one-dose screen, 48 h (100 = growth as untreated, 0 = no growth, -100 = all killed). To be noted: 10 µM unless noted.
On to `COc1cc(-c2nn(-c3ccccc3)cc2-c2ccnc(NCCNS(=O)(=O)c3ccc(Cl)cc3)n2)ccc1Cl`, for which the growth was 17.2% (inactive).

For the compound `COc1cccc(-c2nc3sccn3c2-c2ccnc(NCCNS(=O)(=O)c3cccc(Cl)c3)c2)c1`, the growth is 34.8% (inactive).

Take `O=C1N=c2cc3c(cc2=C/C1=C/c1sc(=S)n(CCc2ccc(O)cc2)c1O)OCCO3`: the growth was 75.6% (inactive).

In the case of `COc1ccc(OC)c2c1[nH]c(=O)c1c3ncccc3cn21`, the growth was 22.8% (inactive).

As for `O=S(=O)(Nc1cccc(Cl)c1)c1ccc(-c2cnc(C3CC3)o2)cc1`, the growth was 0.342% (active).

Regarding `COc1ccc(NC(=O)CSc2nc(C)c(C(C)=O)n2-c2ccc(Cl)cc2)cc1`, the growth is 102% (inactive).

As for `Cc1cc(/C=C\c2ccc3ccccc3[n+]2C)c(O)c2ncccc12`, the growth is 9.56% (active).

For the compound `CN(C)c1ccc(-c2ccc3[nH]c(=O)nc(-c4ccccc4)c3c2)cn1`, the growth was 37.1% (inactive).

With `O=C(c1ccccc1)N1N=C(c2ccccc2)CC1c1nnc2n(Cc3ccccc3)c(=O)c3c4c(sc3n12)CCCC4` (stereo not drawn), the growth was 117% (inactive).

For `N#Cc1c(N)nc2c(C#N)c(NC(=O)c3ccccc3)nn2c1-c1ccccc1`, the growth was 103% (inactive).

As for `COc1ccc(-c2nc3ccc4[nH]ncc4c3c3c2CCCC3)cc1B(O)O`, the growth was 45.8% (inactive).

For `C(=N\Nc1ncc(-c2cc3cc4c(cc3o2)OCO4)s1)/c1ccco1`, the growth was 6.46% (active).

With `Cn1c(-c2c(N)n(Cc3cccnc3)c3nc(C#N)c(C#N)nc23)nc2ccccc21`, the growth is 117% (inactive).

Turning to `C[n+]1cccc(CC(=O)NO)c1`, the growth is 97.7% (inactive).

As to `C=CCSc1nc2ccccc2cc1/C=N/O`, the growth was 94.1% (inactive).

Take `O=C(CCCCCCN1CC(=O)N2[C@@H](c3ccccc3Cl)c3[nH]c4ccccc4c3C[C@H]2C1=O)NO`: the growth was 59.6% (inactive).

On to `CCCCCCCOc1c(OC)cc(C2CC(=O)Nc3c2c(C)nn3-c2nc3ccccc3[nH]2)cc1OC` (stereo not drawn), for which the growth was 3.24% (active).

`COC(=O)c1c2c(c[n+]([O-])c1C)C(=O)C=CC2=O`: the growth was 33.5% (inactive).

Take `COc1cccc(-c2nn(-c3ccccc3)cc2-c2ccnc(NCCCNC(=O)Nc3ccc(Cl)c(Cl)c3)c2)c1`: the growth is -44.7% (active).

For the compound `Cc1ccc(NS(=O)(=O)c2ccc3c(c2)C2OCCC2C(c2ccc(C(=O)C(C)C)cc2)N3)cc1C` (stereo not drawn), the growth is 30.8% (inactive).

With `Cc1cc(NCc2cc(Nc3ccnc4cc(Cl)ccc34)ccc2F)nc(N2CCSCC2)n1`, the growth is -38.5% (active).

Regarding `O=C(/C=C/c1ccc(Cl)nc1)c1ccc(Cl)cc1Cl`, the growth was 111% (inactive).

Regarding `CCN(CC)CCCC(C)Nc1c2ccc(Cl)cc2nc2ccc(O)cc12` (stereo not drawn), the growth is -16.4% (active).

As to `CCCCCCCC/C=C\CCCCCCCCOc1ccccc1CC(=O)NCC[N+](C)(C)C`, the growth is -7.71% (active).

Consider `Cc1cc(NCc2cc(Nc3ccnc4cc(Cl)ccc34)ccc2F)nc(N2CCCC2)n1`, for which the growth was -78.4% (active).

Turning to `COc1ccc(C(=O)COc2ccc(/C=C3\Oc4ccccc4C3=O)cc2)cc1`, the growth is 99.2% (inactive).

As for `Cn1c2c(c3ccc(Cl)c(Cl)c31)C(C#N)C1(CCNCC1)NC2=O` (stereo not drawn), the growth is -76.6% (active).

With `N#Cc1c(-c2ccccn2)[nH]c(=S)[nH]c1=O`, the growth was 110% (inactive).

On to `Oc1c(CN2CCCC2)cc(COCc2ccc(Br)cc2)c2cccnc12`, for which the growth was 39.1% (inactive).

For `COc1ccc(N2CCN(c3nc(-c4cc(OC)c(OC)c(OC)c4)nc4ccccc34)CC2)cc1`, the growth is 62.9% (inactive).

In the case of `Nc1n[nH]c(-c2cc(Cl)ccc2O)c1-c1ccccc1`, the growth is 101% (inactive).

As to `Cc1ccc(-c2cc(-c3ccccc3C)[nH]c(=O)c2C#N)s1`, the growth is 117% (inactive).

In the case of `O=C(COc1ccc(/C=C2\Oc3ccccc3C2=O)cc1)c1ccc(Cl)cc1`, the growth is 108% (inactive).

Consider `O=C1CCC2=C3C4CCCCC4C(=O)C4CCCC(OC2C1)C34` (stereo not drawn), for which the growth is 75.3% (inactive).

On to `O=C(Nc1ccccc1Cl)Oc1ccc(-c2ccccc2)cc1`, for which the growth is 127% (inactive).

For `N#C/C(=C\c1ccc(-c2ccccc2F)o1)c1nc(-c2ccco2)cs1`, the growth was 99.6% (inactive).

For the compound `O=[N+]([O-])c1ccc(Sc2cccc[n+]2[O-])c2nonc12`, the growth is -67.3% (active).

Take `COc1cccc(C(=O)NCCNc2cc(-c3cn(-c4ccccc4)nc3-c3cccc(OC)c3)ccn2)c1`: the growth is 59% (inactive).

Source of the values: PubChem BioAssay (NCI).
